PubChem BioAssay
Values without a mark were called inactive.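 The calls were made as follows: active = viability at or below 10% of carrier control in both of two separate runs; inconclusive = viability at or below 10% in only one of the two runs; inactive = the rest.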

Assay: SK-BR-3 cell growth inhibitors, pilot screen, 24 h, human (AID 572);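 also: compound exposure lasted between 18 and 24 h rather than exactly 24 h; 100% = carrier-treated control wells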
Settings: SK-BR-3 viability, CellTiter-Glo luminescence, at 10 µM, hits give low values

Compound	viability
O=C(CS(=O)(=O)c1cn(Cc2ccc(Cl)cc2)c2ccccc12)N1CCCC1	81.5%
O=c1c2cc(N3CCOCC3)ccc2[nH]c(=S)n1CCCN1CCCC1	89%
CCOC(=O)c1[nH]c(C)c(C(=O)Nc2ccc(C)c(Cl)c2)c1C	94%
CSc1nnc(-c2nnc(SC)n2-c2ccccc2)n1-c1ccccc1	87%
COc1ccc(C(=O)NCc2ccccc2OC)cc1	110%
CCOC(=O)c1[nH]c(C)c(C(=O)N2CCN(C(=O)c3ccco3)CC2)c1C	88.5%
O=C(O)c1oc2ccccc2c1-n1cccc1	102%
Cc1nn(-c2ccc(F)cc2)c(C)c1NS(=O)(=O)c1ccc(Cl)cc1	106%
O=C(CSc1nnc(-c2ccccc2)c(-c2ccccc2)n1)N1CCOCC1	97%
O=C(NCCCNC(=O)c1ccccn1)c1ccccn1	106%
Cn1c(=O)c2[nH]c(NCC3CCCO3)nc2n(-c2ccccc2)c1=O (stereo not given)	94.5%
CCOC(=O)c1c(C)[nH]c(C=Nc2ccccc2)c1O	94%
COc1ccc(-n2c(SCc3ccc(C#N)cc3)nnc2-c2ccccn2)cc1	82.5%
O=C(O)c1ccc2c(c1)N(Cc1ccccc1F)C(=O)c1ccccc1S2=O (stereo not given)	96%
Cc1onc(-c2ccccc2Cl)c1C(=O)Nc1cccc(-c2cn3cccnc3n2)c1	104%
COc1cc(OC)cc(C(=O)NCCN2CCOCC2)c1	105%
Cn1c(=O)[nH]c(=O)c2c1nc(N1CCNCC1)n2CCOc1ccccc1	79.5%
COc1ccc(CC(NC(C)=O)C(=O)NC2CCN(c3nc(C)cc(C)c3C#N)CC2)c(OC)c1 (stereo not given)	102%
C[C@H](NC(=O)NCc1cccs1)C(=O)O	104%
O=C(CCS(=O)(=O)c1cc(Br)cc2c1N(C(=O)C1CC1)CC2)NCC1CCCO1 (stereo not given)	122%

Compound	viability
CCC1CCCCN1C(=O)Cn1c(C(=O)OC)cc2sc(Cl)cc21 (stereo not given)	76.5%
CC(=O)c1cnc2cc(-c3ccccc3)nn2c1C	91.5%
CCOC(=O)C1CCN(S(=O)(=O)c2cc(Cl)c(C)cc2OC)CC1	90%
CCCN1CCN(C(=O)Cn2c(=O)oc3cc(S(=O)(=O)NCc4ccccc4)ccc32)CC1	92.5%
COc1ccc(S(=O)(=O)N2CCC(C(=O)c3ccc4c(c3)OCCO4)CC2)cc1	88.5%
CCCC(=O)Nc1nnc(CC(=O)OCC)s1	111%
c1ccc(OCCCn2nnc(-c3cccnc3)n2)cc1	110%
CC(=O)N1C(=O)N(C)C2C1N(C(C)=O)C(=O)N2C (stereo not given)	125%
COc1cccc(NC(=O)N2CCCC2C(=O)NC(C)C)c1 (stereo not given)	112%
c1ccc2ncc(-n3cnnn3)cc2c1	99.5%
CC(=O)Nc1ccc(OC(=O)c2cccnc2)cc1	111%
O=C(CN1C(=O)c2cccc3cccc1c23)N1CCN(c2ccccc2)CC1	100%
CSc1ccccc1NC(=O)c1c(Br)cnn1C	89.5%
O=C(c1ccccc1Oc1nnnn1-c1ccccc1)N1CCOCC1	89.5%
O=C(CSc1nnc(COc2ccc(Cl)cc2)o1)N1CCN(c2ccccc2)CC1	100%
CCOC(=O)c1ccccc1NC(=O)Cn1cnc2c(cnn2-c2ccc(OC)cc2)c1=O	89.5%
COC(=O)c1c(C)oc2ccc(NS(=O)(=O)c3cccs3)cc12	106%
COc1cc2[nH]c(=O)n(CCC(=O)N3CCc4ccccc4C3)c(=O)c2cc1OC	102%
CCOC(=O)c1c(NC(=O)CSc2nnc(-c3cccnc3)o2)sc(C)c1C	120%
CC1CCN(C(=O)CSc2nnc(-c3ccc(S(=O)(=O)N4CCOCC4)cc3)n2C)CC1	108%
